Measured values from PubChem BioAssay (Tox21).
Values joined by “and” are separate entries in the source; they are usually repeats but may differ in a detail not shown here. Equal entries are not always repeated. Unmarked numbers belong to inactive results. Records with an inconclusive call do not appear. A call without a number means that no potency is given here. Active and inactive are the calls of the source. Unless noted, calls come from the whole dose curve; as a rule, active = well fitted curve in the direction sought with a large enough effect in the repeat runs; inconclusive = weak or mixed curves; inactive = no such curve, though single readings can be large; an effect the other way counts as inactive or inconclusive.

Experiments:
[1] = qHTS assay to identify small molecule agonists of the estrogen receptor alpha (ER-alpha) signaling pathway in the presence of an antagonist - cell viability counter screen (AID 1259386);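 note: cells exposed to compounds for 22 h at 37 °C before the viability read; nearly all actives have a fitted effect of over 30% in size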; note: potency is the fitted concentration of half-maximal effect
Method in brief: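 The test measures whether compounds kill ER-alpha reporter cells (VM7Luc4E2) under antagonist co-treatment (ICI-182,780, 10.0nM). Fluorescence from CellTiter-Fluor is read after a 22hr exposure.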

[2] = target: Progesterone receptor (Homo sapiens) (UniProt P06401); experiment: qHTS assay to identify small molecule agonists of the progesterone receptor (PR) signaling pathway (AID 1346784; calls by dose curve; note: nearly all actives have a fitted effect of over 30% in size; note: potency is the fitted concentration of half-maximal effect)
Method in brief: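 Compounds were tested for PR agonism in HEK 293T cells bearing a beta-lactamase gene under UAS control. Treatment lasted 16 hr at 37C; signal came from fluorescence of a FRET substrate.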

[3] = target: Progesterone receptor (Homo sapiens) (UniProt P06401); experiment: qHTS assay to identify small molecule antagonists of the progesterone receptor (PR) signaling pathway (AID 1346795; active = well fitted inhibition curve with a large enough effect in the signal ratio in the repeat runs, not every such curve was filed as active; the % refers to the signal ratio; note: potency is the fitted concentration of half-maximal effect)
Method in brief: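 In HEK293T cells bearing the PR-UAS-bla reporter, compound effects on promegestone-driven (1 nM) beta-lactamase expression are assessed after 16 hr using a fluorescent FRET substrate incubated 2 hr at room temperature.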

[4] = qHTS assay to identify small molecule antagonists of the progesterone receptor (PR) signaling pathway - cell viability counter screen (AID 1346798); note: nearly all actives have a fitted effect of over 50% in size; note: potency is the fitted concentration of half-maximal effect
Method in brief: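 Following a 4 hr attachment, PR-UAS-bla HEK293T cells in charcoal-stripped FBS medium were exposed to compounds with R5020 for 16 hr; CellTiter-Glo was added and luminescence read after 30 min at room temperature.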

[5] = qHTS assay to identify small molecule agonists of the progesterone receptor (PR) signaling pathway - cell viability counter screen (AID 1346799; calls by dose curve; note: nearly all actives have a fitted effect of over 45% in size; note: potency is the fitted concentration of half-maximal effect)
Method in brief: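 Here, 3,000 PR-UAS-bla HEK293T cells per well were treated with compounds for 16 hr after a 6 hr preincubation at 37C and 5% CO2; cell viability is the CellTiter-Glo luminescence signal.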

[6] = qHTS assay to identify small molecule antagonists of the TGF-beta/Smad signaling pathway - cell viability counter screen (AID 1346824); note: nearly all actives have a fitted effect of over 50% in size
Method in brief: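 SBE-bla HEK 293T cells, incubated overnight, then compound plus 0.25 ng/mL TGF-beta1 (stock added) for 5 hr at 37 C. Viability was read in the same wells by CellTiter-Glo luminescence after 30 min at room temperature.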

[7] = qHTS assay to identify small molecule agonists of the TGF-beta/Smad signaling pathway - cell viability counter screen (AID 1346829); note: top concentration of the series differs between compounds; nearly all actives have a fitted effect of over 45% in size
Method in brief: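 HEK 293T SBE-bla line, 5 hr compound exposure at 37 C, multiplexed CellTiter-Glo viability read by luminescence.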

[8] = qHTS assay to identify small molecule agonists of the TGF-beta/Smad signaling pathway (AID 1346859; active = well fitted activation curve with a large enough effect in the signal ratio in the repeat runs, not every such curve was filed as active; the % refers to the signal ratio; note: series mostly up to about 77 µM)
Method in brief: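 Each well held 4,000 SBE-bla HEK 293T cells incubated overnight before compound addition; 5 hr later the cleavable FRET substrate went on for 2 hr at room temperature, and fluorescence was read at two emissions.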

[9] = target: Thyrotropin-releasing hormone receptor (Homo sapiens) (UniProt P34981); experiment: qHTS assay to identify small molecule antagonists of the thyrotropin-releasing hormone receptor (TRHR) signaling pathway (AID 1346877; active = well fitted inhibition curve with a large enough effect in the repeat runs, not every such curve was filed as active; note: series mostly up to about 51 µM)
Method in brief: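 Overnight-plated (18 h, 37 °C) HEK293 cells expressing TRHR were dye-loaded 2 h, treated with compound, then stimulated with TRH at 1 nM final. Fluorescence intensity was captured every second for 3 min.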

[10] = target: Thyrotropin-releasing hormone receptor (Homo sapiens) (UniProt P34981); experiment: qHTS assay to identify small molecule agonists of the thyrotropin-releasing hormone receptor (TRHR) signaling pathway (AID 1346891; calls by dose curve; note: series mostly up to about 58 µM)
Method in brief: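 Screening of agonists relied on calcium signalling in HEK293 cells expressing human TRHR: dye loading 2 h at 37 °C preceded compound addition and a 3-min fluorescence time course.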

[11] = Human pregnane X receptor (PXR) small molecule agonists, qHTS cell viability counter screen (AID 1346977); note: nearly all actives have a fitted effect of over 50% in size; note: potency is the fitted concentration of half-maximal effect
Method in brief: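 Tox21 qHTS format; PXR-Luc HepG2, 2,000/well, charcoal-stripped FBS 5%. Cpd exposure 24hr. Read: CellTiter-Fluor fluorescence, multiplexed with luciferase.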

[12] = Caspase-3/7 induction in HepG2 cells by small molecules, qHTS assay (AID 1346978); note: nearly all actives have a fitted effect of over 15% in size; note: potency is the fitted concentration of half-maximal effect
Method in brief: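 Wild-type HepG2 cells, 2,000/well, settled 5 hr at 37 C and 5% CO2, then compound-treated for 17 hr; caspase-3/7 activity read by luminescent Caspase-Glo 3/7 after 30 min at room temperature.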

[13] = Caspase-3/7 induction in CHO-K1 cells by small molecules, qHTS cell viability counter screen (AID 1346979); note: nearly all actives have a fitted effect of over 35% in size; note: potency is the fitted concentration of half-maximal effect
Method in brief: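 CellTiter-Fluor viability check, qHTS format: wild-type CHO-K1, 16hr compound treatment, 1hr reagent incubation, fluorescence read.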

[14] = Caspase-3/7 induction in CHO-K1 cells by small molecules, qHTS assay (AID 1346980); note: nearly all actives have a fitted effect of over 15% in size; note: potency is the fitted concentration of half-maximal effect
Method in brief: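 Wild-type CHO-K1 cells exposed to compounds for 17hr at 37 C, 5% CO2. Caspase-3/7 activity then measured by Caspase-Glo 3/7 luminescence after 30min at room temperature.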

[15] = Caspase-3/7 induction in HepG2 cells by small molecules, qHTS cell viability counter screen (AID 1346981); note: nearly all actives have a fitted effect of over 30% in size; note: potency is the fitted concentration of half-maximal effect
Method in brief: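 Treatment of HepG2 cells with DMSO-delivered compounds ran 16 hr at 37 C following a 5-hr pre-incubation of 2,000 cells/well. CellTiter-Fluor fluorescence, read after 1 hr, served as the viability measure in a qHTS format.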

[16] = target: Nuclear receptor subfamily 1 group I member 2 (Homo sapiens) (UniProt O75469); experiment: Human pregnane X receptor (PXR) small molecule agonists, qHTS assay (AID 1346982); note: nearly all actives have a fitted effect of over 35% in size; note: potency is the fitted concentration of half-maximal effect
Method in brief: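 Stable HepG2 line reporting PXR-mediated CYP3A4 expression via luciferase. Treatment: 24 hr with compounds in DMSO at 37 C. Detection: ONE-Glo luminescence.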

[17] = target: Nuclear receptor subfamily 1 group I member 2 (Rattus norvegicus) (UniProt Q9R1A7); experiment: Rat pregnane X receptor (rPXR) activation by small molecules, qHTS assay (AID 1346983); conditions: rPXR luciferase reporter cells, One-Glo luminescence, 24 h; max activation: active compounds read high; note: nearly all actives have a fitted effect of over 20% in size
Method in brief: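 Cell-based rPXR activation assay: rPXR cells, 2,000 per well, rested 5hr at 37 C, then exposed to compounds in DMSO for 24 hr at 37 C. Luciferase activity read by One-Glo luminescence after 30 min at room temperature.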

[18] = target: Nuclear receptor subfamily 1 group I member 2 (Homo sapiens) (UniProt O75469); experiment: Human pregnane X receptor (PXR) activation by small molecules, qHTS assay (AID 1346985); note: nearly all actives have a fitted effect of over 40% in size
Method in brief: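 DPX-2 cells (HepG2 co-transfected with a PXR response element and a CYP3A4-promoter luciferase construct) were seeded at 2,000 per well, rested 5 hr at 37C, then exposed to DMSO-dissolved compounds for 24 hr. Activation was read as luciferase luminescence.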

[19] = target: Cytochrome P450 2D6 (Homo sapiens) (UniProt P10635); experiment: Cytochrome P450 Family 2 Subfamily D Member 6 (CYP2D6) small molecule antagonists: luciferase reporter qHTS assay (AID 1671196); note: nearly all actives have a fitted effect of over 50% in size; note: potency is the fitted concentration of half-maximal effect
Method in brief: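 Chemicals tested for interference with CYP2D6 activity; proluciferin substrate, NADPH regeneration, 1 h at room temperature, luminescent detection.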

Sequence of Nuclear receptor subfamily 1 group I member 2 (Homo sapiens) (O75469 whole entry, looked up): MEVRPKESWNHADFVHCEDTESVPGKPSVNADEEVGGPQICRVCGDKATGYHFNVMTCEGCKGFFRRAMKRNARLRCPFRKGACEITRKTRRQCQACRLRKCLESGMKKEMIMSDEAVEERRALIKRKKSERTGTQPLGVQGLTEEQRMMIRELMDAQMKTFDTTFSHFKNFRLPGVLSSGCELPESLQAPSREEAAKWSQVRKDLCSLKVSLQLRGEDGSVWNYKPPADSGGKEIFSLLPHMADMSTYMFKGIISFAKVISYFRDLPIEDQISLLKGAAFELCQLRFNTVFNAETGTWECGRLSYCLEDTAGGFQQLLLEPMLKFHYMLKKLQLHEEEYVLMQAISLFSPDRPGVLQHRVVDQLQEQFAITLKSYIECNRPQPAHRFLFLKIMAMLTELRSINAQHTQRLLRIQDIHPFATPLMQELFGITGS
Sequence of Thyrotropin-releasing hormone receptor (Homo sapiens) (P34981 whole entry, looked up): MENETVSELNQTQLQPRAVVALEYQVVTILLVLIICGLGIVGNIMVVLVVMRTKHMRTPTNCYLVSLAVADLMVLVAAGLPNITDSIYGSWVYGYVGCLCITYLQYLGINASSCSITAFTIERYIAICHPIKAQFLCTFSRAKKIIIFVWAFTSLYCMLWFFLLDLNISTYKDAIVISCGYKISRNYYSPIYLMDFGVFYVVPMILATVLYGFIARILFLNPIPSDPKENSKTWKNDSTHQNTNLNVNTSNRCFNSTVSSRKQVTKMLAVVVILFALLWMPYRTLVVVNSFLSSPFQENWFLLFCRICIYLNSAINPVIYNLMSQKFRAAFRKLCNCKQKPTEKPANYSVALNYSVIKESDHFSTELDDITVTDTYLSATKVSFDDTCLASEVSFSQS
Sequence of Cytochrome P450 2D6 (Homo sapiens) (P10635 whole entry, looked up): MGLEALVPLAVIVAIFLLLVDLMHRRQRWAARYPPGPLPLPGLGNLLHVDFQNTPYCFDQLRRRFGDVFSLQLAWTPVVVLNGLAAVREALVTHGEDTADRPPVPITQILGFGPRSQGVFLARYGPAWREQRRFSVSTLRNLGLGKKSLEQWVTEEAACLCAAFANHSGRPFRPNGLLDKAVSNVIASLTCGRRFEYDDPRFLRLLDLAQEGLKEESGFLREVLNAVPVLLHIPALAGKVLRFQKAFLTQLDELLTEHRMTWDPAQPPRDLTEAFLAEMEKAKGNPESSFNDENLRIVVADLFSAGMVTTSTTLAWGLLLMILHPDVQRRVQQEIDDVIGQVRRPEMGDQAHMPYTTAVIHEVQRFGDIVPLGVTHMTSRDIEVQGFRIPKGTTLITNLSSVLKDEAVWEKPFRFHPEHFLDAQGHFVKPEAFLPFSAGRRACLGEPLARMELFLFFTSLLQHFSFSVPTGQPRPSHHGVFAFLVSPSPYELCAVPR
Sequence of Progesterone receptor (Homo sapiens) (P06401 whole entry, looked up): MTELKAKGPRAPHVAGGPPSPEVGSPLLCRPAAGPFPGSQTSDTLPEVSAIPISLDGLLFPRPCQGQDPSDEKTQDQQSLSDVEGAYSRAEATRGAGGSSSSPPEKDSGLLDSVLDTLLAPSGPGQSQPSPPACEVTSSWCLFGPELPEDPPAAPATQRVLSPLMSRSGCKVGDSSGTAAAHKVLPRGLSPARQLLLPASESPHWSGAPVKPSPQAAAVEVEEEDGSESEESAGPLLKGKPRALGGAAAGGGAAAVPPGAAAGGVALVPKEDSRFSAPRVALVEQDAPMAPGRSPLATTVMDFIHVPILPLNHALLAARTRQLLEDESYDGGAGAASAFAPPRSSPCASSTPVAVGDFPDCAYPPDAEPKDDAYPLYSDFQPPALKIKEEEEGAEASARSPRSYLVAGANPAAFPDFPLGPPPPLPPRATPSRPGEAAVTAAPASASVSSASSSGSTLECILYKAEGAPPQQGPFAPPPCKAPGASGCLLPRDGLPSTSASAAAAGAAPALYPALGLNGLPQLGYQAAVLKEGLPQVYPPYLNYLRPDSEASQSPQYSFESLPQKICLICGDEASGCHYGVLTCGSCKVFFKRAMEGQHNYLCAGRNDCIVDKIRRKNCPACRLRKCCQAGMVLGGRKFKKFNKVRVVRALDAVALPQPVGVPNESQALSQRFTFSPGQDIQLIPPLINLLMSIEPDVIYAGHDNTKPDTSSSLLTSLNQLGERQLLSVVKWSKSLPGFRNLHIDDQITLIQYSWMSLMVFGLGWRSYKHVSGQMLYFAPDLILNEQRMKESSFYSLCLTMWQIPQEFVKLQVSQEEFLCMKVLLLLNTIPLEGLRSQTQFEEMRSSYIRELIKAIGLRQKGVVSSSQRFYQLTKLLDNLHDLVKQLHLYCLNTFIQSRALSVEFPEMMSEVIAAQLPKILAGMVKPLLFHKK
Sequence of Nuclear receptor subfamily 1 group I member 2 (Rattus norvegicus) (Q9R1A7 whole entry, looked up): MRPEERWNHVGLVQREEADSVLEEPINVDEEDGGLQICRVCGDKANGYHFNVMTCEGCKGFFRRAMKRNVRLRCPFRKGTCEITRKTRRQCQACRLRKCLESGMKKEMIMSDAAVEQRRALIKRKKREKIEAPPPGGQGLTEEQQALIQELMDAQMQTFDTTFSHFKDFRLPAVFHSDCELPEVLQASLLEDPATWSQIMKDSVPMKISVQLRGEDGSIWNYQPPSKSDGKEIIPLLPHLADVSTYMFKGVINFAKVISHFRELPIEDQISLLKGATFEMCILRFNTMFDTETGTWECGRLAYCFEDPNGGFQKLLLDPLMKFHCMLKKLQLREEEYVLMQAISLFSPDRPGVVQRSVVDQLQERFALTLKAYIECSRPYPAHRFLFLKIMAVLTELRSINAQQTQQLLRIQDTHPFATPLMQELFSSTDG

SMILES	Potency [1]	Potency [2]	Potency [3]	Potency [4]	Potency [5]	Potency [6]	Potency [7]	Potency [8]	Potency [9]	Potency [10]	Potency [11]	Potency [12]	Potency [13]	Potency [14]	Potency [15]	Potency [16]	max activation [17]	Potency [18]	Potency [19]
NC(=O)NS(=O)(=O)c1ccc(N)cc1	inactive	inactive	inactive	inactive	inactive	inactive	inactive	inactive	inactive	inactive	inactive	inactive	inactive	inactive	inactive	inactive	-4.58%	inactive	inactive
Oc1ccc2c(c1)-c1ccccc1C2	inactive	inactive	17.2 µM (active)	inactive	inactive	inactive	inactive	inactive	inactive	inactive	inactive	inactive		inactive	inactive	68.6 µM (active)			inactive
CSc1cnc(C)cn1	inactive	inactive	inactive	inactive	inactive	inactive	inactive	inactive	inactive		inactive	inactive	inactive	inactive	inactive	inactive			inactive
N#CSc1ccc(N)c([N+](=O)[O-])c1	48.9 µM (active)	inactive	30.8 µM (active)	inactive	inactive	inactive	inactive	inactive			30.8 µM (active)	inactive	38.8 µM (active)	inactive	54.8 µM (active)	12.3 µM (active)			
c1ccc(CSCc2ccccc2)cc1	inactive	inactive	inactive	inactive	inactive	inactive		inactive	inactive		inactive	inactive		inactive	inactive	27.2 µM (active)			
CCCCCCCC(=O)[O-].CCCCCCCC(=O)[O-].[Zn+2]	inactive	inactive	inactive	inactive	inactive	inactive	inactive	inactive			inactive	inactive	inactive		inactive	inactive			inactive
O=Cc1cc(O)ccc1Br	inactive	0.983 µM (active)	55.3 µM (active)			inactive	inactive	inactive			inactive		inactive	inactive	inactive				
Cc1cc(O)c(Cl)c(C)c1Cl	inactive	inactive	inactive		inactive	inactive	inactive	inactive	inactive		inactive	inactive	inactive	inactive	inactive	inactive			inactive
CN(C)CCCOC1(Cc2ccccc2)CCCCCC1	inactive	inactive	inactive	inactive			inactive	inactive	inactive	inactive			inactive	inactive	inactive				1.55 µM (active)
O=C(Oc1ccccc1)c1ccccc1C(=O)Oc1ccccc1	inactive	inactive	24.3 µM (active)	inactive		inactive	inactive	inactive	inactive	inactive	inactive	inactive			inactive	inactive			
CCCCCCCCS(=O)C(C)Cc1ccc2c(c1)OCO2 (stereo not drawn)	inactive	inactive	44.1 µM (active)			inactive	inactive	inactive				inactive		inactive	69.9 µM (active)	19.7 µM (active)			64.6 µM (active)
Clc1ccc2nsnc2c1NC1=NCCN1	inactive	inactive	inactive	inactive	inactive		inactive	inactive			inactive	inactive	inactive		inactive	inactive	-3.32%	inactive	12.3 µM (active)
CCCCCCCCCCCCCCCC(=O)OC[C@H](O)[C@H]1OC(=O)C(O)=C1O	inactive	inactive	inactive		27.3 µM (active)	inactive	inactive	inactive	inactive		inactive	inactive		inactive	inactive	inactive			
CC(C)(C)NC(=O)[C@@H]1C[C@@H]2CCCC[C@@H]2CN1C[C@@H](O)[C@H](Cc1ccccc1)NC(=O)[C@H](CC(N)=O)NC(=O)c1ccc2ccccc2n1	49.2 µM (active)	inactive	49.2 µM (active)	55.2 µM (active)	39.1 µM (active)						19.6 µM (active)	69.5 µM (active)	19.6 µM (active)	61.9 µM (active)	27.7 µM (active)	24.7 µM (active)	7.59%		
O=C(c1ccc(O)cc1O)c1ccc(O)cc1O	inactive	inactive	10.9 µM (active)		inactive		inactive	inactive	inactive	inactive	inactive	inactive		inactive	inactive	61.2 µM (active) and 43.3 µM (active)			7.98 µM (active) and 11.2 µM (active)
O=CC=C(c1ccccc1)c1ccccc1	inactive	inactive	27.5 µM (active)	61.6 µM (active)			inactive	inactive	inactive	inactive		inactive	54.9 µM (active)			69.1 µM (active)			
